From PubChem BioAssay
FLuc inh-1: Photinus pyralis luciferase inhibition | 76,000 tested, 2.5% active | purified P. pyralis luciferase, luminescence, biochemical | Potency, µM (doses to about 115 µM), hits mostly inhibitors | P08659; also: % is scaled to controls: 0 for no effect and ±100 for the full control effect; nearly all actives have a fitted effect of over 65% in size
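Luminescence read by CCD imaging after purified firefly luciferase (10nM final) was added to substrate buffer holding 10uM D-luciferin and 10uM ATP, pH 7.5, pre-dosed with compound.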
HEK cytotox: HEK 293 cell cytotoxicity; HEK 293 viability, ATP luminescence (CellTiter-Glo), 48-72 h; Potency, µM (titrated, usually from 115 µM), without a hit: at the highest dose activity change, negative = cytotoxicity, usual class: inhibitors; 94,000 tested, 6.6% active; AID 1345083; also: % is scaled to controls: 0 for no effect and ±100 for the full control effect; nearly all actives have a fitted effect of over 60% in size
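Pintool-delivered compounds were incubated with HEK 293 cells (250 cells/well) at 37 degree Celsius for 48 or 72 hr. ATP-dependent luminescence (CellTiter-Glo) then reported remaining viable cells.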
hNpr1 antagonist: human Npr1 receptor antagonism. P16066. HEK293 hNpr1 GloSensor cGMP, ANP-stimulated luminescence. Potency, µM (highest dose often 46.3 µM), inactives show top-dose activity change, negative = inhibition, actives largely listed as inhibitors. 76,000 tested, 1.6% active; calls by dose curve; also: % is scaled to controls: 0 for no effect and ±100 for the full control effect; nearly all actives have a fitted effect of over 60% in size
Target sequence (P16066 whole entry, looked up): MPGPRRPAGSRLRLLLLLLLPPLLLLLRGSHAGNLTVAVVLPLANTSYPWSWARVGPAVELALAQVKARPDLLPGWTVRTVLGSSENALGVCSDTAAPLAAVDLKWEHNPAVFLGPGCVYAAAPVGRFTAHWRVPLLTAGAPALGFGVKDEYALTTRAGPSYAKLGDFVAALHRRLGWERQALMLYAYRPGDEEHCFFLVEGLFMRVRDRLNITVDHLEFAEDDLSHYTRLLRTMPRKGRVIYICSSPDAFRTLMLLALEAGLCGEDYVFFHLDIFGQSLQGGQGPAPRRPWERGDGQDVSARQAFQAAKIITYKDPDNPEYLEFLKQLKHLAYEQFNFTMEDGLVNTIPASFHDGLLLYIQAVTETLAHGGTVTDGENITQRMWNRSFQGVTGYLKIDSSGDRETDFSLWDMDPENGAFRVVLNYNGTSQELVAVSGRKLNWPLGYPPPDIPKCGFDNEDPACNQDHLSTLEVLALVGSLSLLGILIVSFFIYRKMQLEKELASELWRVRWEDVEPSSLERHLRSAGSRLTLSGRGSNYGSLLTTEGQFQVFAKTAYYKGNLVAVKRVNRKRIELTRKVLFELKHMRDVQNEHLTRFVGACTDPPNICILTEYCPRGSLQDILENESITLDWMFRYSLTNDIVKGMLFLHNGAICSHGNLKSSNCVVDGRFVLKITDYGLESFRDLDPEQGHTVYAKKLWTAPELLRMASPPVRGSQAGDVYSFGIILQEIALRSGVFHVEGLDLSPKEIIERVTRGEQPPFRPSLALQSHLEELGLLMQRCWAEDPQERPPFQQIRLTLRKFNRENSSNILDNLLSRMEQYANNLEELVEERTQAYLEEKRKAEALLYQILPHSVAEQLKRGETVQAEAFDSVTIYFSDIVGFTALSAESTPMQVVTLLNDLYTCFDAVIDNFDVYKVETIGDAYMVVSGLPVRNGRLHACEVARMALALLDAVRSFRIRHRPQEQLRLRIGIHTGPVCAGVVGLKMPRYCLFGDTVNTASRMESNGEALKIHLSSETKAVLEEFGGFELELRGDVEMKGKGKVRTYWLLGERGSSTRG
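Compound pre-incubated 30 min at room temperature on GloSensor-loaded HEK293 cells stably carrying hNpr1 and the pGS-40F cGMP biosensor. Stimulation uses hNppA at 0.1 nM final; luminescence is taken at baseline and 20 min post-agonist.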
3T3 cytotox: cytotoxic compounds in NIH 3T3 cells | NIH 3T3 viability, CellTiter-Glo ATP luminescence, 48-72 h | Potency, µM (titrated, usually from 96.7 µM), for inactives: at the highest dose activity change, negative = cytotoxicity, usual class: inhibitors | 94,000 tested, 4.3% active; also: % is scaled to controls: 0 for no effect and ±100 for the full control effect; nearly all actives have a fitted effect of over 55% in size
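NIH 3T3 cells at 400 cells/well received 23 nL of compound by pintool and were incubated 48 or 72 h at 37 °C. Viability was read as ATP-coupled CellTiter-Glo luminescence.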
FLuc SDR no ATP: binders stabilizing firefly luciferase, without ATP; 1,300 tested, 7.8% active; AID 1963318; shares compounds with FLuc inh-1; Potency, µM (series often up to 32.7 µM), for the others: top-dose activation (signal gain), most hits filed as activators; Purified FLuc-C-HiBiT, Nano-Glo HiBiT luminescence, no ATP; also: nearly all actives have a fitted effect of over 55% in size
FLuc SDR ATP: binders stabilizing firefly luciferase, plus ATP; shares compounds with FLuc inh-1; purified FLuc-C-HiBiT + ATP, HiBiT complementation luminescence; AID 1963319; Potency, µM (highest dose often 32.7 µM), inactives show at the highest dose activation (gain of signal), hits mostly activators; 1,300 tested, 8.7% active;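 also: signal reports ligand binding via conformational change of the enzyme rather than luciferase catalysis; % of control where 0% means no effect; nearly all actives have a fitted effect of over 55% in size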
FLuc inh-2: blocks firefly luciferase enzymatic activity; shares compounds with FLuc inh-1; purified FLuc-C-HiBiT enzyme, luciferin luminescence; Potency, µM (doses to about 32.7 µM), inactives show at the highest dose activity change, negative = inhibition, most hits filed as inhibitors; 1,300 tested, 42% active; AID 1963320; also: % is scaled to controls: 0 for no effect and ±100 for the full control effect; nearly all actives have a fitted effect of over 70% in size
An asterisk follows results filed as active; i = inactive; ? = inconclusive; · = no result shown; [ ] = remark or other dose. A selection: hits, their analogues and other compounds. The true share with any hit is near 11%. Unless noted, calls follow the shape of the dose curve; as a rule, active = well fitted curve in the direction sought with a large enough effect; inconclusive = small, poorly fitted or top-dose-only effect, or another doubt; inactive = no such curve, though single readings can be large; an effect the other way counts as inactive or inconclusive. Potency is read from the fitted curve at half-maximal effect.

SMILES	FLuc inh-1	HEK cytotox	hNpr1 antagonist	3T3 cytotox	FLuc SDR no ATP	FLuc SDR ATP	FLuc inh-2
CCN1c2cc(C(=O)Nc3ccc4c(c3)OCCO4)ccc2C(=O)N2CCCCC21 (centres undefined)	11µM*	?	-12%	25µM*	24%	?	9.9µM*
CC(NC(=O)C1CCN(C(=O)c2ncn3c2COC(c2ccccc2)C3)CC1)c1ccc(F)cc1 (centres undefined)	13µM*	5%	-8%	0%	13%	?	5µM*
Cc1ccc(CN2C(=O)OC(c3cccc(NC(=O)c4ccc(C)cc4)c3)C2C(=O)NCC(C)C)cc1 (centres undefined)	7.1µM*	?	?	-24%	13%	11µM*	?
Cc1cc(C)cc(NC(=O)C2CCN(C(=O)c3ncn4c3COC(c3ccccc3)C4)CC2)c1 (centres undefined)	8.9µM*	6%	-3%	i	16%	?	3.1µM*
O=C(Nc1ccc([C@H]2OCC(=O)N(Cc3ccncc3)[C@@H]2CO)cc1)c1ccc(C(F)(F)F)cc1	13µM*	20µM*	?	?	19%	14%	?
CCC(=O)N1CCc2c(C(=O)NCCOC)cccc21	i	12%	-1%	0%	·	·	·
CC1CCCN(c2ncnc3c2CN(c2ccccc2)C(=O)N(C)C3)C1 (centres undefined)	i	i	0%	-7%	·	·	·
COc1ccc(-c2cc3c(=O)n(CCNC(=O)c4ccc(N(C)C)cc4)ccn3n2)cc1	i	-13%	1%	-5%	·	·	·
Cc1noc2c(N3CCNC(=O)C3)cc(-c3cccc(C(F)(F)F)c3)nc12	i	?	-25%[70.6 µM]	?	·	·	·
Clc1ccc(-c2cnc([C@@H]3COCCN3)[nH]2)cc1	i	?	-8%[70.6 µM]	?	·	·	·
CC[n+]1c(/C=C/N(C)c2ccccc2)n(-c2ccccc2)c2ccc(-c3nc4ccccc4s3)cc21	·	·	·	·	9%	7%	?
Cc1ccc(-n2ncc3c(N4CCCCC4)ncnc32)cc1Cl	·	·	·	·	8.8µM*	1.8µM*	0.79µM*
COc1ccc(NC(=O)Nc2cccc(-c3ccc(N4CCOCC4)nn3)c2)cc1	1.1µM*	?	10µM*	-21%	?	?	1.8µM*
O=C(NCCc1cccs1)C1CCN(C(=O)c2ncn3c2COC(c2ccccc2)C3)CC1 (centres undefined)	7.1µM*	-9%	-7%	-6%	13%	?	4.4µM*
Cc1ccc(NC(=O)c2ncn(-c3ccccc3)n2)cc1Cl	·	·	·	·	16%	13%	?
Cc1ccc(C2=CC(c3ccccc3F)n3c(nc4ccccc43)N2)cc1C (centres undefined)	·	·	·	·	?	?	3.1µM*
O=C(Nc1ccc2ncnc(N3CCCCC3)c2c1)c1ccccc1Cl	i	?	-16%	?	·	·	·
Cc1ccc(CNC(=O)c2ccc3c(c2)CN(Cc2cnn(C)c2C)CCO3)cc1	i	?	?	-9%	14%	8%	-7%
COc1cc(-c2ccc(-c3nc(CC(C)C)no3)cn2)cc(OC)c1OC	i	?	1%	?	·	·	·
COc1ccc(NC(=O)c2c(OC)cc(=O)n3c2CCCC3)cc1	i	-8%	-6%	?	·	·	·
O=C(NCc1ccc(F)cc1)C1CCN(C(=O)c2ncn3c2COC(c2ccccc2)C3)CC1 (centres undefined)	14µM*	-6%	0%	-13%	16%	?	5.6µM*
CCn1ccc(C(=O)N2CCC3(CC2)CN(C2CCC2)CC3COC)n1 (centres undefined)	·	-13%	·	-26%	·	·	·
CN(C)C(=O)N1CCCN(c2ccc3nnc(-c4ccccc4)n3n2)CC1	·	-4%	·	?	·	·	·
